Source: PubChem BioAssay
JMJD2A Tudor – JMJD2A Tudor domain (human) inhibition; O75164; 390,000 compounds, 4.4% hits; AlphaScreen JMJD2A-Tudor / H3K4me3 peptide binding; Potency, µM (doses to about 114 µM), for inactives: at the highest dose activity change, negative = inhibition, most hits filed as inhibitors; further: on the % scale 0 is the no-effect control and ±100 the full control effect; nearly all actives have a fitted effect of over 50% in size
Target sequence (O75164 whole entry, looked up, the tested form may be a part): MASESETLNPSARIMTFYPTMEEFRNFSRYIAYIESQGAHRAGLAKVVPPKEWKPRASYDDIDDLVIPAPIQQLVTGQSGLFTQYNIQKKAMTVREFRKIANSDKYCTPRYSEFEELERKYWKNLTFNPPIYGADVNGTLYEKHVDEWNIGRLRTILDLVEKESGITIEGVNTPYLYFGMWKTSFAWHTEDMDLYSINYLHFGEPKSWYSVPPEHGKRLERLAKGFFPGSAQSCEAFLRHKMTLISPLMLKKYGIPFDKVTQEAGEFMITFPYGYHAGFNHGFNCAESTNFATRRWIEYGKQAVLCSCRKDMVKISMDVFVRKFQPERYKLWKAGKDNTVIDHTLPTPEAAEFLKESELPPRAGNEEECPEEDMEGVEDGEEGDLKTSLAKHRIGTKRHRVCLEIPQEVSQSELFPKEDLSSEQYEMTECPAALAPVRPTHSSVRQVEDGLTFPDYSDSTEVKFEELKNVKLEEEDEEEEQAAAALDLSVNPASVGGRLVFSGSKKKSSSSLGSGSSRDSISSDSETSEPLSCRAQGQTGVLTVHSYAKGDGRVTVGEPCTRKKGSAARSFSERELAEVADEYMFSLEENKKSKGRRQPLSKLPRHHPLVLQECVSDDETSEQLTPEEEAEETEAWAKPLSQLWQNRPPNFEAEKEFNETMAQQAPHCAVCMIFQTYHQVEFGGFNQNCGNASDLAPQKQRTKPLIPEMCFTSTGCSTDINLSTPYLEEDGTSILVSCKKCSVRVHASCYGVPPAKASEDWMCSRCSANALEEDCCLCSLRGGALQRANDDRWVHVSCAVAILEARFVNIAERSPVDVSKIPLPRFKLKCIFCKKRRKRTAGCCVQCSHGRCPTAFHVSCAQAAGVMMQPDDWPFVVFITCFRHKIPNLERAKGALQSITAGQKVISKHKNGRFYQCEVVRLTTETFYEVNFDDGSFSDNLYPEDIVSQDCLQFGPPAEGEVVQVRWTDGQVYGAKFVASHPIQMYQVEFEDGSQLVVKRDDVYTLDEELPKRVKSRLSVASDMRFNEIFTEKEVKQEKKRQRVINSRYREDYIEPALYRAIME
HP1b chromo inh – inhibitors of HP1-beta chromodomain binding to methylated histone tails | AlphaScreen HP1-beta / biotin-H3K9me3 peptide binding | P83916 | Potency, µM (doses to about 114 µM), for inactives: at the top dose activity change, negative = inhibition, actives largely listed as inhibitors | 390,000 compounds, 0.56% hits; further: nearly all actives have a fitted effect of over 70% in size
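Compound inhibition of the preformed complex between 50 nM HP1-beta and 50 nM biotinylated H3K9me3 peptide was read by AlphaScreen. Buffer was PBS pH 7.4 with 0.01% Tween-20. Incubations ran 30 min at room temperature, with 10 ug/mL donor/acceptor beads.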
GLS inhibitor – glutaminase GLS (human) inhibition | O94925 | GLS enzymatic activity, qHTS titration | Potency, µM (series often up to 45.5 µM), for the others: top-dose activity change, negative = inhibition, hits mostly inhibitors | 410,000 compounds, 0.21% hits | AID 624170; further: on the % scale 0 is the no-effect control and ±100 the full control effect
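hKGA in 45 mM KH2PO4 (pH 8.2), 0.02% Tween-20 with compound, then 1mM L-Glutamine (stock as added) plus glutamate oxidase/HRP/Amplex red coupling mix. Fluorescence read initially and after 30 min at RT; signal change reflects glutamate formation.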
BAZ2B block – BAZ2B (human) inhibition. Q9UIF8. AlphaScreen BAZ2B-H3K14Ac peptide displacement. Potency, µM (titrated, usually from 114 µM), inactives show at the top dose activity change, negative = inhibition, hits mostly inhibitors. 360,000 compounds, 4.4% hits; further: on the % scale 0 is the no-effect control and ±100 the full control effect; nearly all actives have a fitted effect of over 60% in size
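Multi-concentration screen (max 110 uM) measuring displacement of acetylated histone H3 peptide from BAZ2B by AlphaScreen, using 50 nM protein, 50 nM peptide and 10 ug/mL streptavidin donor plus Ni-chelate acceptor beads.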
G9a inh – blocks human histone lysine methyltransferase G9a; Q96KQ7; G9a H3K9 monomethylation, AlphaScreen, 2 h; Potency, µM (top dose mostly 102 µM), for the others: top-dose activity, negative = inhibition, hits mostly inhibitors; 350,000 compounds, 8.8% hits; AID 504332; further: on the % scale 0 is the no-effect control and ±100 the full control effect; nearly all actives have a fitted effect of over 75% in size
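AlphaScreen read-out: biotin-H3K9 peptide (500 nM) methylation by 20 nM enzyme with 20 uM SAM, 2 h at room temperature after 15 min compound preincubation; anti-monomethyl H3K9 antibody plus donor/acceptor beads, 10 min dark.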
Active calls of the source: *; u = inconclusive; x = no result shown; ! = not confirmed by another sample; [ ] = dose if it differs, or a comment. A selection: hits, their analogues and other compounds. The true share with any hit is near 10%. The call rests on the fitted dose curve; in most records, active means well fitted curve in the direction sought with a large enough effect; inconclusive means small, poorly fitted or top-dose-only effect, or another doubt; inactive means no such curve, though single readings can be large; an effect the other way counts as inactive or inconclusive. Potency means the concentration at half of the fitted maximal effect.

SMILES	JMJD2A Tudor	HP1b chromo inh	GLS inhibitor	BAZ2B block	G9a inh
CCN1CCCC1CNCc1cccc(OC)c1OCc1ccccc1 (stereo not given)	-12.1%	28.4%	-9.1%	-30.1%	-10.2%[59 µM]
O=C(COC(=O)c1cc(S(=O)(=O)N2CCOCC2)ccc1Cl)NCc1ccccc1	-5.6%	36.2%	-0.4%	x	x
Cc1ccc(/C=C/C2=Cc3c(sc(NC(=O)CSc4n[nH]c(N)n4)c3C#N)C(C)(C)C2)o1	x	x	x	u	8.91µM*
O=C(CN1CCN(C(=O)c2ccc(-c3nc4ccccc4s3)o2)CC1)Nc1ccccc1Cl	-30.5%	-4.4%	2.5%	5.1%	6.9%[0.501 µM]
CC(=O)C[C@@H](O)CC(=O)[C@@H]1OC(=O)[C@H](C)CCCCc2ccccc21	-6.2%	31.1%	-1.8%	x	x
CCCn1c2ccc(F)cc2c2nnc(SCCN(CC)CC)nc21	u	51.4%	3.6%	-1.3%	-29.7%[59 µM]
CCOc1ccc(-c2nc(=S)[nH][nH]2)cc1	7.08µM*	-18.9%	-2.7%	-1.8%	1.41µM*
Cc1cc(C(=O)N2CCN(c3ccc([N+](=O)[O-])cc3)CC2)c(C)o1	-35.3%	16.3%	21.5%	u	10.7%
CC(C)c1ccc2nc3sc(C(=O)N4CCc5ccccc5C4)c(N)c3cc2c1	-13.2%	42.7%	5.1%	14.1%[57.1 µM]	-3.8%[12.7 µM]
COC(Cc1n[nH]c(=S)n1-c1ccccc1)OC	17.8µM*	26.2%	4.7%	-4.5%	-15.4%[59 µM]
COc1ccc(OCC(=O)N2N=C(C(F)F)CC2(O)C(F)F)cc1 (stereo not given)	-0.4%	26.4%	3.7%	-2.8%	6.2%[59 µM]
N#Cc1ccc(NN=Nc2ccccc2C#N)cc1	x	x	-10.1%	x	x
CC(Oc1ccccc1)C(=O)Nc1nc(-c2ccncc2)cs1 (stereo not given)	-9.7%	31.3%	6.6%	2.8%	-9.1%[12.7 µM]
COC(=O)c1c(NC(=O)c2ccco2)sc2c1CCN(C(C)C)C2	-12.4%	40.9%	14.8%	-25.4%	31.6µM*
COc1cccc(C(=O)NCCS(=O)(=O)NCc2cccnc2)c1	-8.2%	9.9%	0.3%	11.2%	50.1µM*
Cc1ccn(-c2cc(O)c(-n3ccc(C)n3)cc2O)n1	u	u	18.2%	-2.4%	3.55µM*
CC(=O)Nc1ccc(OCc2cccc(-c3nc4ccccc4c(=O)n3Cc3ccco3)c2)cc1	56.2µM*	x	x	x	x
CCn1c(SCC(=O)N/N=C/C=C/c2ccccc2[N+](=O)[O-])nnc1-c1ccc(Cl)cc1	x	x	x	-9.6%	-8.5%[59 µM]
COc1ccc(C(=O)NCc2ccco2)cc1S(=O)(=O)N1CCOCC1	-7.6%	12.8%	-1.7%	-12.3%	13.3%
O=C(NC(=S)Nc1ccccc1Br)c1ccco1	-13.0%	10.1%	-2.5%	2.6%	44.7µM*
O=C(/C=C/c1ccco1)Nc1scc(-c2ccccc2)c1C(=O)O	-31.7%	u	18.5%	-28.5%	50.1µM*
COc1ccccc1N(CC(=O)NCCc1ccccc1)S(C)(=O)=O	-14.1%	11.0%	3.0%	22.9%	-34.3%
COc1ccc(Nc2cccc3ccccc23)cc1	56.2µM*	u	30.7%	u	22.6%[2.33 µM]
Oc1ccc(N=Cc2ccc(-c3cccs3)s2)cc1	35.5µM*	u	33.4%	u	u
O=[N+]([O-])c1ccc(Nc2nc(N3CCOCC3)nc(N3CCOCC3)n2)cc1	-11.6%	8.2%	-10.8%	x	x
SMILES	JMJD2A Tudor	HP1b chromo inh	GLS inhibitor	BAZ2B block	G9a inh
CC(Oc1cccc(Cl)c1)c1ccnc2nc(/N=C/N(C)C)nn12 (stereo not given)	-8.5%	-2.0%	6.0%	-3.2%	20.5%
COc1ccc2c(c1)C(=O)[C@@H](O)[C@H](c1ccc(OC)c(Br)c1)O2	2.2%	66.2%	0.3%	89.1µM*	-3.3%
Clc1cccc2c1CCN(Cc1nc(-c3cnccn3)no1)C2	0.0%	17.9%	-7.5%	-18.7%	39.8µM*
NC(=O)CNc1n[nH]c(=S)[nH]c1=O	20µM*	-4.2%	9.0%	-5.5%	x
O=C(Nc1cnc2sccn2c1=O)c1ccc(Cl)cc1Cl	-7.3%	5.4%	-4.9%	5.4%	-3.5%[2.33 µM]
CCN1CCN(c2ccc(S(=O)(=O)N3CCCCC3)cc2NC(=O)c2cccc(OC(F)F)c2)CC1	-22.8%	15.1%	-2.5%	1.5%	12.6µM*
O=C1S/C(=C/c2ccccc2F)C(=O)N1CCN=C1NS(=O)(=O)c2ccccc21	-6.2%	28.7%	7.3%	-4.7%	-8.9%[59 µM]
Cc1cc(C)n2nc(SCC(=O)N3CCN(c4ccc(F)cc4)CC3)nc2n1	-3.4%	25.3%	16.2%	4.5%	-20.4%[59 µM]
COc1cccc(-c2noc(C3CCCN(C(=O)CC(C)(C)C)C3)n2)c1 (stereo not given)	-11.6%	42.9%	0.4%	-21.1%	-8.5%
S=C1NCCc2ccccc2C1c1ccccc1Cl (stereo not given)	u	-14.1%	11.2%	44.7µM*	5.3%[59 µM]
CC1C(=O)NN=C1c1ccc([N+](=O)[O-])cc1 (stereo not given)	-16.0%	17.2%	17.9%	x	x
CCOc1ccc(Nc2nc(N)c([N+](=O)[O-])c(NCc3ccccc3)n2)cc1	-19.3%	4.9%	5.0%	-20.1%	u
CC1=C(C(=O)OCCBr)C(c2cccc3ccccc23)NC(=O)N1 (stereo not given)	-11.3%	-13.0%	8.4%	-2.5%	79.4µM*
COCCSc1nnc(NC(=O)C2CC(=O)N(c3ccc(C)cc3)C2)s1 (stereo not given)	-6.8%	28.1%	-1.4%	-15.0%	x
CCOC(=O)c1cc(S(=O)(=O)Nc2cc(OC)ccc2OC)[nH]n1	u	-4.0%[57 µM]	32.8%	-35.8%	11.2µM*
CC(Cc1cnccn1)NC(=O)c1cc(COc2ccc(F)cc2F)on1 (stereo not given)	-23.3%	-7.0%	-2.7%	-2.7%[57.1 µM]	8.6%
O=C1[C@@H]2C(c3cccnc3)=NO[C@@H]2C(=O)N1c1ccc(Br)cc1	u	-27.4%	-8.7%	-3.9%	8.91µM*
Cc1csc(NC(=O)/C=C/c2ccco2)n1	-21.9%	10.4%	0.2%	-37.9%	20µM*
O=C(Nc1ccccc1C(F)(F)F)c1cc(-c2ccco2)on1	-4.2%	2.9%	-18.8%	9.2%	12.1%
NC12CC3CC(CC(C3)C1)C2	-1.4%	74.2%	1.4%	7.0%	1.78µM*!
CCN1CCN(c2ccc(S(=O)(=O)N3CCOCC3)cc2NC(=O)C(C)Oc2ccc(Cl)cc2)CC1 (stereo not given)	-25.1%	1.9%	11.8%	-31.4%	11.2µM*
CCCCCC(=O)NC(=S)NNC(=O)CC	28.2µM*	-8.2%	31.4%	33.0%	u
O=C(O)CC12CC3CC(C1)CC(n1ncc(NCc4ccco4)c(Cl)c1=O)(C3)C2	-7.4%	6.5%	5.4%	11.5%	-45.1%
CCc1nnc(NC(=O)CN2CCN(c3ccccc3OC)CC2)s1	56.2µM*	u	-20.1%	17.5%	u
COc1cccc([C@@H]2Oc3ccc(OC)cc3C(=O)[C@H]2O)c1	-9.1%	33.9%	9.0%	10.3%	79.4µM*
